What follows are compounds tested against Solute carrier family 2, facilitated glucose transporter member 1 (Homo sapiens) (UniProt P11166) (assay: ST_JUDE_LEISH: Cytotoxicity at 2uM final concentration against transgenic Leishmania Mexicana promastigotes LmGLUT1 that are glucose transport deficient and complemented with the human glucose transporter GLUT1. Activity is measured by DNA content using SYBR green in vitro).
Format: functional

Sequence of Solute carrier family 2, facilitated glucose transporter member 1 (Homo sapiens) (P11166 whole entry): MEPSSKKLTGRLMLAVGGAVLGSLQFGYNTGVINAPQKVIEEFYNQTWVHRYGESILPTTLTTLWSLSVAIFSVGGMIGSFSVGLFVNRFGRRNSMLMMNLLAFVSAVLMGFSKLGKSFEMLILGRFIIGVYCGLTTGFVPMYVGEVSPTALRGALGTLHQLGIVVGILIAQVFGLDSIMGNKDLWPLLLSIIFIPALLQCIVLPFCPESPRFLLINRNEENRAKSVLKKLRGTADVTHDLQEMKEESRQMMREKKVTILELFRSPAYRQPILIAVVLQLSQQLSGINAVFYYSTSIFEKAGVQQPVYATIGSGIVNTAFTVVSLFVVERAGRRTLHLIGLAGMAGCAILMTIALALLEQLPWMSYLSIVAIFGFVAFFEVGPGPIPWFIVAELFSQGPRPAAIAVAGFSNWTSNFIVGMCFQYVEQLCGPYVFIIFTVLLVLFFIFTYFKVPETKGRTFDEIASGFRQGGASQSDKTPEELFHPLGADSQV

Going from COc1cc(NC(=O)N2CCc3ccc(OCCC4CCCN4C)cc32)cc(C(F)(F)F)c1 (stereo not given) to COC(=O)c1ccc(NC(=O)c2ccc(CCN3CCC(c4nc(COCC(F)(F)F)c(-c5ccc(F)cc5)o4)CC3)cc2)cc1, the inhibition rises from -0.5% to 3.21%.

First: N=C(N)Nc1nc(-c2ccc(NC(=O)Nc3cccc(-c4csc(NC(=N)N)n4)c3)cc2)cs1
Second: CCOC(=O)c1ccc(NC(=O)Nc2ccc(-c3cccc(-c4nc5cccc(C)c5[nH]4)c3)cc2)cc1
The inhibition of the first is lower: -0.61% for the first, -0.01% for the second.

Compared with O=C(NCCN1CCCCC1)c1cc2cc(-c3ccccc3)ccc2n1S(=O)(=O)c1ccccc1, Cc1ccc(NC(=O)c2cccc(CN3CCCN(Cc4cccc(O)c4)CC3)c2)cc1F is lower in inhibition: 71.9% for the first, 7.48% for the second.

Compared with O=c1cc(NCCCNC2CCc3ccc(Cl)cc32)[nH]c2ccccc12 (stereo not given), O=C(N[C@@H](Cc1ccccc1)[C@H](O)CNC1CCCc2ccccc21)c1cc(C2CCCC2)cc(N2CCCC2=O)c1 (stereo not given in full) is higher in inhibition: -2.61% for the first, -0.02% for the second.

Going from CC(Oc1ccc(NC(=O)c2cccs2)cc1)C(=O)c1ccc(Cl)cc1 (stereo not given) to CN(C)c1ccc(C=C2SC(=O)N=C2Nc2ccccc2)cc1, the inhibition falls from 11.3% to 1.62%.

First: O=[N+]([O-])c1ccc(Nc2nc(N/N=C/c3cccc(O)c3)nc(N3CCCC3)n2)cc1
Second: Cc1ccc2nc(C)cc(N/N=C/c3ccc([N+](=O)[O-])o3)c2c1
The inhibition of the first is lower: 3.46% for the first, 14.9% for the second.

First: Cc1cccc2nc(-c3ccc(-c4cccc(CNCc5cccc(N)c5)c4)cc3)[nH]c12
Second: COc1ccc(CN2CCN(CC(=O)Nc3cc(Cl)ccc3-n3cncn3)CC2)cc1F
The inhibition of the first is higher: 2.44% for the first, -1.01% for the second.

Work on Clc1cc(Cl)cc(Nc2ccnc(Nc3cc(Cl)cc(Cl)c3)n2)c1 yielded an inhibition of 4.6%.

Reference: ChEMBL document CHEMBL3433997, “St. Jude Leishmania screening dataset” (2016)
